# Results reported in PubChem BioAssay AID1240 (Sanford-Burnham Center for Chemical Genomics, 2008).
# The whole screen tested about 50,000 compounds, of which about 800 (1.6%) showed an effect of 50% or more. Shown is part of a subset that was picked to be rich in strong results.
# Biological target: Bcl-2-like protein 10 (Homo sapiens) (UniProt Q9HD36)
# Experiment: TR3 peptide-Bcl-B binding displacers, biochemical primary FP assay, phenotype converters (AID 1240);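 note: 0% = Bcl-B with tracer peptide and DMSO and 100% = tracer peptide lacking Bcl-B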
# Conditions: GST-Bcl-B / FITC-TR3 peptide fluorescence polarization; stronger effect = higher value; compound at 3.75 mg/L
# Bcl-2-like protein 10 (Homo sapiens), sequence (Q9HD36 whole entry, looked up): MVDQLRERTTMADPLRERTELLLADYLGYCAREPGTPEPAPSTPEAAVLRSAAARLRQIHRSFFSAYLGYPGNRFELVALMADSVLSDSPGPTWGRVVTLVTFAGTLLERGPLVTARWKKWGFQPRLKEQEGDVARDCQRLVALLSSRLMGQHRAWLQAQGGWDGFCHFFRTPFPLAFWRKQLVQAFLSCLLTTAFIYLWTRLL
row,Compound,displacement
1,CN(C)c1ccc(/C=C/c2nc3ccccc3c(=O)n2-c2cccc3ccccc23)cc1,105%
2,O=C(/C=C\c1ccc(-c2cc(Cl)ccc2Cl)o1)c1ccccc1,24.9%
3,O=C(c1ccc(N2CCN(C(=O)c3ccc(F)cc3)CC2)cc1)c1cccc(F)c1,-6.4%
4,O=C1/C(=C\c2ccc(-c3cccc([N+](=O)[O-])c3)o2)SC(=S)N1CCc1ccccc1,114%
5,CSc1ccc(/C=N\NC(=O)c2cnccn2)cc1,109%
6,N#CC(C#N)=Cc1ccc(-c2cc(Cl)ccc2Cl)o1,93.5%
7,CCC1=NN2C(=N)/C(=C/c3ccc(F)cc3)C(=O)N=C2S1,7.5%
8,O=C1CSC(c2cn(-c3ccccc3)nc2-c2ccc(Cl)cc2)N1Cc1ccccc1 (stereo unspecified),-6.5%
9,COc1cccc(-n2c(O)c(/C=C3\C=c4ccccc4=N3)c(=O)[nH]c2=O)c1,-0.4%
10,O=C1OC(c2ccccc2F)=N/C1=C\c1ccc(Br)cc1,9%
11,O=C1c2[nH]nc(-c3ccccc3)c2C(c2ccccc2F)N1c1ccccc1 (stereo unspecified),-3.9%
12,CC(=O)Nc1nonc1-c1nc2ccccc2n1Cc1ccccc1,49.8%
13,Cc1cc(-n2cc(C=O)c(-c3ccccc3)n2)nc2ccccc12,75.4%
14,Cc1cc2nc(-c3ccc(C)c(NC(=O)/C=C/c4ccco4)c3)oc2cc1C,-5.3%
15,Cc1ccc(S(=O)(=O)Oc2ccc(/C=C3/SC(=S)N(C)C3=O)cc2)cc1,-3.3%
16,Cc1c(Cl)cccc1-c1ccc(/C=C/c2cc(C(F)(F)F)[nH]c(=O)n2)o1,-60.9%
17,CCOC(=O)C1CCN(S(=O)(=O)c2ccc(F)cc2)CC1,-8%
18,N#Cc1c(NC(=O)c2ccc(S(=O)(=O)c3ccccc3)cc2)sc2c1CCCC2,83.9%
19,CCOc1ccc(/C=C2\SC(=S)N(CCC(=O)Nc3ccccn3)C2=O)cc1,-4.3%
20,C=CCN1C(=O)/C(=C\c2ccco2)C(C(=O)OC)=C1C,65.4%
21,Cn1c(=O)cc(-c2ccccc2)c2cc(Cl)ccc21,14.7%
22,CC(=O)Nc1cccc(NC(=O)c2cccc(I)c2)c1,-1.5%

row,Compound,displacement
1,COc1ccc2c(c1)C1C=CCC1C(C(=O)O)N2 (stereo unspecified),150%
2,COc1cc(/C=C2\SC(N)=NC2=O)cc(Br)c1OCc1cccc2ccccc12,-62.1%
3,O=C1ON=C(c2ccc(Cl)cc2)/C1=C/c1ccc(O)cc1,4.4%
4,CC(C)CC(NC(=O)c1ccco1)C(=O)O (stereo unspecified),9.5%
5,CCN(CC)c1ccc(NC(=O)c2ccc(Br)cc2)cc1,9.2%
6,C=CCN1C(=O)/C(=C\c2ccc(C(=O)OC)cc2)C(C(=O)OC)=C1C,-14.5%
7,CC(=O)NC1=NC(=O)/C(=C\c2ccc(Cl)c(Cl)c2)S1,-13.5%
8,CCCCOc1ccc(N2C(=O)c3cccc4cccc(c34)C2=O)cc1,0.2%
9,Cc1ccc2nsnc2c1NC(=O)c1ccc(-c2ccc([N+](=O)[O-])cc2)o1,16.6%
10,COc1ccc(/C=N\N2CCN(c3ccccc3OC)CC2)cc1OC,-6.7%
11,O=C(NC1CCS(=O)(=O)C1)/C(=C\c1ccc(Br)cc1)NC(=O)c1ccccc1 (stereo unspecified),1.9%
12,CC(=O)NC1=NC(=O)/C(=C\c2ccc(Cl)cc2)S1,133%
13,CC1=C(C(=O)OC(C)C)C(c2ccccc2)N2C(=O)CCSC2=N1 (stereo unspecified),61.6%
14,CC(=O)N1C(=O)/C(=C\C(=O)c2ccc([N+](=O)[O-])cc2)c2ccccc21,0.8%
15,CCc1c(C)nc2ccc(C)cc2c1SCC(=O)O,9.8%
16,C#CCn1cc(/C=C2\C(=O)NC(=O)N(c3ccc(Br)c(C)c3)C2=O)c2ccccc21,6.2%
17,Cc1cc(Cl)ccc1NC(=O)C(=O)N/N=C/c1ccccc1F,4.5%
18,CCOc1ccc2nc(NC(=O)c3ccccc3C(=O)O)sc2c1,-7%
19,O=C(CCCC(=O)OCC(F)(F)C(F)F)Nc1nccs1,9.8%
20,O=c1oc2cc(O)c([N+](=O)[O-])cc2cc1-c1csc(-c2ccc(Cl)cc2)n1,-11.3%
21,CC1=C(C(=O)Nc2ccccc2C)C(c2ccc(F)cc2)NC(=O)N1 (stereo unspecified),16.2%
22,COc1ccc(CNC(=O)c2c(-c3c(Cl)cccc3Cl)noc2C)cc1,0.9%

row,Compound,displacement
1,Cc1ccc(S(=O)(=O)/N=C(\c2ccccc2)N(C)C)cc1,13.2%
2,O=C(COC(=O)CN1C(=O)c2ccccc2C1=O)Nc1cccc2ccccc12,-8.1%
3,Cc1cc(OCC(O)CNC(C)C)cc(C)c1Cl (stereo unspecified),3.1%
4,CCOC(=O)COc1cc(Br)c(/C=c2\sc3nc4ccccc4n3c2=O)cc1OC,11.1%
5,COc1nccnc1NS(=O)(=O)c1ccc(NC(=S)NC(=O)c2ccc(F)c(F)c2)cc1,6.6%
6,COc1cc(C(=O)c2cc(Br)ccc2NC(=O)COc2ccc(C)cc2)cc(OC)c1OC,17.2%
7,COc1ccc(N2C(=O)C3C4C=CC(C5CC45)C3C2=O)c([N+](=O)[O-])c1 (stereo unspecified),12.7%
8,Cc1nc(C)c(/C(O)=C/c2nc3ccccc3oc2=O)s1,-1.1%
9,Cc1c(Cc2ccccc2)sc(NC(=O)c2ccc([N+](=O)[O-])cc2)c1C(N)=O,65.7%
10,COc1ccc(C(=O)Nc2sc(Cc3ccccc3)c(C)c2C(N)=O)cc1,-16.5%
11,O=C(O)C(Cc1ccccc1)N1C(=O)/C(=C/c2ccc(O)cc2)SC1=S (stereo unspecified),-23.7%
12,O=C1/C(=C/c2cn(-c3ccccc3)nc2-c2cccs2)SC(=S)N1C1CCS(=O)(=O)C1 (stereo unspecified),100%
13,Cc1occc1C(=O)N/N=C/c1ccccc1,4.2%
14,CCOC(=O)c1ccc(NC(=O)/C=C/c2ccc(Cl)cc2)cc1,16.8%
15,Cc1ccc([N+](=O)[O-])cc1-c1ccc(/C=C2\C(=O)NC(=O)N(c3ccc(Cl)cc3)C2=O)o1,6.8%
16,O=C1/C(=C/c2cn(-c3ccccc3)nc2-c2cccs2)SC(=S)N1Cc1ccccc1,115%
17,Cc1ccsc1/C=C1/SC(N2CCCC2)=NC1=O,1.4%
18,CC(C)C1=NN2C(=N)/C(=C/c3ccc(Sc4ccc(Cl)cc4)o3)C(=O)N=C2S1,-18.4%
19,COc1ccccc1CC(=O)N1CCN(c2ccc([N+](=O)[O-])cc2)CC1,11.9%
20,COc1ccc(/C=C2\SC(=S)N(CCCC(=O)Nc3ncc(Cc4cccc([N+](=O)[O-])c4)s3)C2=O)cc1OC,59%
21,Cc1cccc(C(=O)O/N=C(\N)c2ccncc2)c1,8.5%
22,CCOc1ccccc1/C=C1/SC(NC(C)=O)=NC1=O,12.9%
